DAX1 inh-1 = DAX1 (NR0B1) inhibition, primary screen. HEK293T StAR-luciferase reporter, SF-1/DAX-1 repression relief. inhibition, % at 6.8 µM. hit rate 1.1% among 370,000. AID 652010;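 active means inhibition above the mean over all tested compounds plus 3 SD, cut at about 3.6% in these data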;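 further: higher inhibition means more luminescence from relief of DAX-1 repression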
DAX1 inh-2 = inhibits human nuclear receptor DAX1. P51843. HEK293 Gal4-DAX1 luciferase reporter, luminescence. inhibition, % at 6.75 µM. hit rate 0.99% among 340,000. AID 504766;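 active means inhibition above the mean over all tested compounds plus 3 SD, cut at about 4.2% in these data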;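 further: inhibition shows as a rise in luminescence from relieved DAX1 repression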
Target sequence (P51843 207-470 limits assumed): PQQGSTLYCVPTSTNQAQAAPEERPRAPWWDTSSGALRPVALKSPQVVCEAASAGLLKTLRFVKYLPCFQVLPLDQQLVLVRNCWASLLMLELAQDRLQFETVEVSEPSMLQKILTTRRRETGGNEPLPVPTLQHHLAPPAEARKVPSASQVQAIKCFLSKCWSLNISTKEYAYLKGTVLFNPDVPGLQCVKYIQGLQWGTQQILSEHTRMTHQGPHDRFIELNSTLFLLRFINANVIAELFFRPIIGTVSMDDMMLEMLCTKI
hcDAF12 agonist = activates DAF-12 receptor from parasite H. contortus; HEK293 hcDAF-12 lit1-tk-luc reporter, luminescence; 0% DMSO, 100% Δ7-dafachronic acid; activation, % at 6.8 µM; hit rate 1.4% among 370,000; AID 652067;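 active means activation above the mean of all tested compounds plus 3 SD, cut at about 5.5% in these data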
hgDAF12 agonist = activates the H. glycines DAF-12 receptor ligand-binding domain | HEK293 GAL4-hgDAF12 UAS-luciferase reporter, agonist luminescence; normalized to butyrate control | activation, % at 6.8 µM | AID 687014 | hit rate 1.8% among 370,000;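 active means activation above a cutoff set at the mean of all screened compounds plus 3 SD, cut at about 10% in these data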
ssDAF12 agonist = activators of S. stercoralis DAF-12 nuclear receptor. HEK293 ssDAF-12/GRIP1 lit1-tk-luc reporter, luminescence; % of 3 µM dafachronic acid response. hit rate 1% among 370,000. activation, % at 6.8 µM;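 active means activation above the mean over all tested compounds plus 3 SD, cut at about 0.9% in these data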
Of the large screens only hits and unclear results are named; the others gave an inactive call. In the library only some 4.1% were active in any assay of this set; here they are far more common.

CCC(=O)Nc1ccc(Br)cn1	none
N/C(=N\NC(=O)c1ccccc1)c1cc2ccccc2oc1=O	hgDAF12 agonist 12
Cc1cc2nc3c(c(C(F)(F)F)n2n1)CCCC3	DAX1 inh-2 6.3
O=C(CCc1ccccc1)NC(=S)Nc1ccccc1Br	DAX1 inh-2 8.4
COc1ccc(Cc2c(-c3ccc(Cl)cc3)nc3cc(C)c(Br)c(C)n23)c(C)c1	hgDAF12 agonist 13.2, ssDAF12 agonist 0.9 (no result: DAX1 inh-2)
CCOc1ccc(-n2c(=O)c3c4c(sc3n(CC(=O)NCC3CCCO3)c2=O)CCCC4)cc1 (stereo unspecified)	none
O=C(CSCc1ccc(C(=O)O)cc1)Nc1ccccc1	DAX1 inh-2 5.1
O=C(NCc1ccccc1)c1ccc2c(=O)n3c(nc2c1)CCCCC3	none
Cc1ccc(-n2c(SCc3cccc4ccccc34)nnc2-c2ccccn2)cc1	none (no result: DAX1 inh-2)
NNC(=S)Nc1ccc(Cl)cc1	none
Cc1ccnc(NC(=O)CCC(=O)c2cccs2)c1	DAX1 inh-1 4.0
CN(C)CCCNc1ncnc2c1cnn2-c1ccccc1	none (no result: DAX1 inh-1, hcDAF12 agonist, hgDAF12 agonist, ssDAF12 agonist)
Cc1ccccc1NC(=O)Nc1ccc(C(F)(F)F)cc1	hgDAF12 agonist 10.6
COc1ccc(-c2coc3cc(O)c(OC)cc3c2=O)cc1	none
NC(=O)N/N=C/c1sc(N2CCCCC2)nc1-c1cccs1	hgDAF12 agonist 12.3
N#Cc1ccccc1OCC(=O)NCC1(N2CCCCC2)CCCCC1	ssDAF12 agonist 1.5
COc1ccc(CC(=O)Nc2ccc(-c3cn4ccccc4n3)cc2)cc1	none
CC(C)[C@@H](C)/C=C/[C@@H](C)[C@H]1CC[C@@H]2[C@]1(C)CCC1[C@]23C=C[C@]2(C[C@@H](O)CC[C@]12C)N(c1ccc(Br)cn1)O3 (stereo partly specified)	none (no result: DAX1 inh-2)
Cn1c(NCc2ccc(Cl)cc2)nc2ccccc21	hgDAF12 agonist 13, ssDAF12 agonist 1.5
CCCN1CCC(NC(=S)Nc2ccc([N+](=O)[O-])cc2)CC1	none
C/C(=N/NC(=O)c1sc(NS(=O)(=O)c2ccccc2)nc1C)c1ccc(F)cc1	none
Cc1ccc(F)cc1C(=O)N1CCCC(c2cc(C(=O)NCc3ccc(F)cc3)no2)C1 (stereo unspecified)	none (no result: DAX1 inh-2)
CCN(CC)S(=O)(=O)c1ccc(-c2csc(C)n2)cc1	DAX1 inh-2 6.5
O=C1C=C(O)c2c(O)cc(O)c(O)c2C1=O	DAX1 inh-2 5.2
N#CCOc1nc(N2CCCC2)nc(N2CCCC2)n1	none
CSc1ccc(/C=C/C(=O)c2c(O)cc(C)oc2=O)cc1	DAX1 inh-2 6.6
Cc1csc(NC(=O)c2ccc(COc3ccccc3F)o2)n1	none (no result: DAX1 inh-2)
CC(=O)c1cc(-c2csc(C=O)c2)c(=O)n2c1CCC2	none (no result: DAX1 inh-2)
Cc1ccc(OCC(=O)Nc2cccc(O)c2)cc1C	hgDAF12 agonist 11
O=C(Nc1ccccn1)N1CCOCC1	none
CC(C)CC(=O)Nc1ccc([N+](=O)[O-])cc1Cl	DAX1 inh-2 4.3
COc1ccc(CN(C(=O)c2cc(=O)c3ccccc3o2)C2CCS(=O)(=O)C2)cc1OC (stereo unspecified)	none
CC(=N/O)/C(C)=N\NC(=O)c1ccccn1	hgDAF12 agonist 13
COc1cccc(CC(=O)Nc2ccc3c(c2)c(=O)n(C)n3-c2ccc(C(C)(C)C)cc2)c1	ssDAF12 agonist 4.1 (no result: DAX1 inh-2)
CC(C)(C)c1ccc(NC(=O)C2=CC=CN3CCS(=O)(=O)N=C23)cc1	DAX1 inh-1 3.9
C(=C\c1ccccc1)/C=N/N1CCN(c2ccccn2)CC1	hgDAF12 agonist 11
O=C(Nc1ccc(C(=O)O)cc1)/C(=C\C=C\c1ccccc1)NC(=O)c1ccccc1Cl	DAX1 inh-1 4.3
CC1CN(S(=O)(=O)c2cc(C(=O)NCCC3=CCCCC3)ccc2Cl)CC(C)O1 (stereo unspecified)	DAX1 inh-1 3.8
CCC(C)N(C(=O)CNc1nnnn1-c1ccccc1)C(C)CC (stereo unspecified)	none (no result: DAX1 inh-2)
N#CCC[C@H]1CC[C@]2(CCCN(Cc3cccc4ccccc34)C2)O1	none (no result: DAX1 inh-2)
CCOc1cccc(CN2CCCC(N3CCc4cc(OC)c(OC)cc4C3)C2)c1O (stereo unspecified)	none
